Inconclusive results are not listed. Some of the results follow. Activity calls are given as the source filed them. The call rests on the fitted dose curve; in most records, active means well fitted curve in the direction sought with a large enough effect; inconclusive means small, poorly fitted or top-dose-only effect, or another doubt; inactive means no such curve, though single readings can be large; an effect the other way counts as inactive or inconclusive.
These molecules were tested against Vitamin D3 receptor (Homo sapiens) (UniProt P11473) (assay: qHTS for Inhibitors of the vitamin D receptor (VDR): Hit Validation using a Beta-Lactamase Assay (AID 602202; further: potency means the concentration at half of the fitted maximal effect; on activity change, negative = inhibition: on the % scale 0 is the no-effect control and ±100 the full control effect)). Details: VDR beta-lactamase reporter cells, FRET ratio, cells co-treated with VDR agonist LG190178; series mostly up to 46.1 µM; activity change, negative = inhibition: at the top concentration.
Summary of the method: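 Beta-lactamase reporter read-out (447 nm emission of cleaved FRET substrate, 2 h) after 18 h compound exposure of HEK293 cells carrying a VDR-GAL4 fusion and UAS reporter, stimulated with LG190178.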

Chain of Vitamin D3 receptor (Homo sapiens) (P11473 whole entry, looked up, the tested form may be a part): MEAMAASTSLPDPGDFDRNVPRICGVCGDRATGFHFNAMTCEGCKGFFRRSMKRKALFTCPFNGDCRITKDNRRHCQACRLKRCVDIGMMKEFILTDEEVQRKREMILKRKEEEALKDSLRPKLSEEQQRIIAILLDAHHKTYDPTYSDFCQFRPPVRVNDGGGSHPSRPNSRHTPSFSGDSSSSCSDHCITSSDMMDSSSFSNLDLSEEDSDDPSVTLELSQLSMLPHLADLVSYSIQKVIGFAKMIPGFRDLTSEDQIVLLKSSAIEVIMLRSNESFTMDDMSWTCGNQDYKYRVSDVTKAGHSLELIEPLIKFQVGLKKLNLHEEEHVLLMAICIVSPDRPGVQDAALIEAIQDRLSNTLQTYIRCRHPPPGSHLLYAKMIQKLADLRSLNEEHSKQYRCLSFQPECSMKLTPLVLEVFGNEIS

SMILES | activity change, negative = inhibition | Potency
Cc1cccc(Oc2c([N+](=O)[O-])c(=O)n(C)c3ccccc23)c1 | 15.6% (inactive) | 
Cc1cccc(CS(=O)(=O)c2ncc(Cl)c(C(=O)Nc3ccc(F)cc3)n2)c1 |  | 5.17 µM (active)
O=c1[nH]c(/C=C\c2cccc(C(F)(F)F)c2)nc(O)c1[N+](=O)[O-] | 14.1% (inactive) | 
CC(=O)N(C1=C(Cl)C(=O)c2ccccc2C1=O)c1ccc(C(=O)O)cc1 |  | 20.6 µM (active)
COC(=O)/C=C\C(=O)Nc1cccc([N+](=O)[O-])c1 |  | 14.6 µM (active)
CCOc1ccc(N(Cc2ccccc2)C(=O)c2nc(S(C)(=O)=O)ncc2Cl)cc1 |  | 20.6 µM (active)
O=C(/C=C/c1ccc(Cl)cc1Cl)c1cccnc1 | -1.2% (inactive) | 
CCOC(=O)c1sc(NC(=O)CSc2nc(C)cc(C(F)(F)F)n2)c(C#N)c1C | 26.1% (inactive) | 
Cc1ccc(-c2nc3ccccn3c2Nc2c(C)cccc2C)o1 | 0.179% (inactive) | 
CC1CCN(C(=S)c2ccc(-c3ccc(Cl)cc3Cl)o2)CC1 | 10.3% (inactive) | 
C=CCOc1ccc(/C=C2/C(=O)ON=C2C)cc1OCC | -19.9% (inactive) | 
O=C(/C=C/c1ccccc1)c1ccccc1O | 26.8% (inactive) | 
CCCCS(=O)(=O)c1oc(-c2cccs2)nc1S(=O)(=O)c1ccccc1 |  | 5.8 µM (active)
O=[N+]([O-])/C=C/c1ccc2c(ccn2Cc2ccccc2)c1 |  | 18.4 µM (active)
COc1ccc(CS(=O)/C(Cl)=C(/Cl)C(=O)Nc2ccc(OC)nc2)cc1 (centres undefined) |  | 0.731 µM (active)
CCOC(=O)N1CCN(C(c2cccnc2)c2ccc3cccnc3c2O)CC1 (centres undefined) | -9.98% (inactive) | 

The molecules below were run against Luciferin 4-monooxygenase (Photinus pyralis) (UniProt P08659) (assay: Biochemical firefly luciferase enzyme assay for NPC (AID 624030;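 further: purified P. pyralis luciferase at 10 nM with luciferin and ATP substrate; 0% = DMSO and -100% = full luciferase inhibition by PTC124 control; nearly all actives have a fitted effect of over 70% in size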)). Details: purified P. pyralis luciferase, luminescence, 5 min; series mostly up to 58.6 µM; activity change, negative = inhibition: at the top concentration.
Summary of the method: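 Direct inhibition of firefly luciferase enzyme (10 nM final, 50 mM Tris Acetate) assessed by luminescence within 5 minutes. Percent activity scaled between DMSO and PTC124 positive control, with concentration-effect curves classified by fit quality and response.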

Chain of Luciferin 4-monooxygenase (Photinus pyralis) (P08659 whole entry, looked up): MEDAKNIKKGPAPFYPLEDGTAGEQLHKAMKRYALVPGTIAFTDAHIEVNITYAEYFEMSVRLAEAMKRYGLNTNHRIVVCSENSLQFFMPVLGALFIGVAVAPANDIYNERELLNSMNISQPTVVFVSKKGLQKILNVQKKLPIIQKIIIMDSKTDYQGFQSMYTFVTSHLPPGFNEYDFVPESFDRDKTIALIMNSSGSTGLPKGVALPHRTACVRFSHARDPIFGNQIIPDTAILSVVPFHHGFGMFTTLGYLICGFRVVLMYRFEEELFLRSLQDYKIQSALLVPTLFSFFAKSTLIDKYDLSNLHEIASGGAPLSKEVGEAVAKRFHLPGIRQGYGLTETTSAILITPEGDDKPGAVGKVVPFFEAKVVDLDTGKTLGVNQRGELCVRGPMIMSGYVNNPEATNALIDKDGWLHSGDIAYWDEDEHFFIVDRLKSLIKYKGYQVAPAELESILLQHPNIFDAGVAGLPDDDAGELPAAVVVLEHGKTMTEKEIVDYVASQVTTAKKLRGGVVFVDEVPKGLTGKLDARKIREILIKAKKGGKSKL

SMILES | activity change, negative = inhibition
CC(C)=CCC/C(C)=C\CC/C(C)=C\CC/C=C(\C)CC/C=C(\C)CCC=C(C)C | 2.76% (inactive)
c1ccc(C(OC2CCCN(CCc3ccc4c(c3)OCO4)C2)c2ccccc2)cc1 (centres undefined) | 0.0642% (inactive)
CC(C)C[C@@H](NC(=O)[C@@H](COC(C)(C)C)NC(=O)[C@H](Cc1ccc(O)cc1)NC(=O)[C@@H](CO)NC(=O)[C@@H](Cc1c[nH]c2ccccc12)NC(=O)[C@@H](Cc1cnc[nH]1)NC(=O)[C@@H]1CCC(=O)N1)C(=O)N[C@H](CCCN=C(N)N)C(=O)N1CCC[C@H]1C(=O)NNC(N)=O | 1.2% (inactive)
